According to PubChem BioAssay:
The source made the active and inactive calls.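 Rule for the calls: active = inhibition above 50%; inactive = the rest.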

Test: human hepatoma cell viability loss – ATP luminescence, cytotoxicity control for P. falciparum antimalarial project, primary screen (AID 2303);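 note: 0% = DMSO wells and 100% = digitonin-killed cells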
Conditions: HepG2 viability, 24-48 h, at 10 µM, stronger effect = higher value

Question: With `O=[N+]([O-])c1ccc(-n2nc(Cc3ccccc3)n(Cc3cccc(F)c3)c2=S)c(C(F)(F)F)c1` as the molecule, how does the inhibition read?
Answer: 4% (inactive)

Question: Which inhibition does the source give for `O=C(NCCN1CCC(c2ncc(-c3ccccc3)o2)CC1)c1ccc(NC(=O)c2ccc(Cl)cc2)cc1` here?
Answer: 32% (inactive)

Question: Which inhibition does the source give for `CC(C)c1sc(N2CCN(C)CC2)nc1C(=O)Nc1cccc2c1CCCC2` here?
Answer: 3% (inactive)

Question: With `Cc1ccccc1NC(=O)C1CSCN1C(=O)OCc1ccccc1` (stereo not drawn) as the molecule, how does the inhibition read?
Answer: 8% (inactive)

Question: With `COc1ccc2ncc(F)c(CCN3C[C@H](CNCc4cc(F)c5c(c4)NC(=O)CO5)[C@H](O)C3)c2n1` as the molecule, how does the inhibition read?
Answer: 3% (inactive)

Question: For `COc1cc(Br)ccc1N1CCN(CCCCNC(=O)c2ccc(NC(=O)c3ccc(Cl)cc3)cc2)CC1`, which inhibition is on record?
Answer: 55% (active)

Question: For `CC(C)CCN1CCC(Oc2ccc(NC(=O)c3ccc4ncccc4c3)cc2Cl)C1` (stereo not drawn), which inhibition is on record?
Answer: 33% (inactive)

Question: Which inhibition does the source give for `CC(C)Cc1c(O)nc(SCCN2CCOCC2)[nH]c1=O` here?
Answer: 19% (inactive)

Question: For `O=C(Nc1cccc(CN2CCCN(Cc3ccc(F)cc3)CC2)c1)c1ccc(Cl)c(Cl)c1`, which inhibition is on record?
Answer: 27% (inactive)

Question: Which inhibition does the source give for `CCC[C@@H]([C@@H](CC1CCCCC1)C(=O)N[C@H](C(=O)Nc1nccs1)[C@H](C)O)N(O)C=O` here?
Answer: -4% (inactive)

Question: Which inhibition does the source give for `O=C(Nc1ccc(C(=O)N2CCN(CCN3CCN(c4cccc(C(F)(F)F)c4)CC3)CC2)cc1)c1ccc(OC(F)(F)F)cc1` here?
Answer: 38% (inactive)

Question: With `c1ccc(CNc2nc(NCCc3cnc[nH]3)nc(NCc3cccc4ccccc34)n2)cc1` as the molecule, how does the inhibition read?
Answer: 9% (inactive)

Question: With `COc1ccc(C2CCN(CCCCNC(=O)c3ccc(NC(=O)c4ccc(Cl)cc4)cc3)CC2)c(C)c1` as the molecule, how does the inhibition read?
Answer: 22% (inactive)
